# ± gives the standard deviation of the averaged measurements.
# Legend:
# Assay in all cases: relative enzymatic activity vs untreated control (fraction); higher = less inhibition
# Details in all cases: 100 µM; incubation time: 2 h at 37 C
# [1] = test system: DNA gyrase
# Method: (§1)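 In vitro enzymatic inhibition assays (ProFoldin kits) for 12 purified essential E. coli enzymes or complexes, each treated with 218 active antibacterial compounds at 100 µM for 2 h at 37°C. Read-outs were fluorescence or absorbance (phosphate detection, dye binding), converted to activity via standard curves and expressed relative to untreated DMSO controls.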
# [2] = molecular target: DNA helicase (UniProt P0ACB1)
# DNA helicase, sequence (P0ACB1 whole entry): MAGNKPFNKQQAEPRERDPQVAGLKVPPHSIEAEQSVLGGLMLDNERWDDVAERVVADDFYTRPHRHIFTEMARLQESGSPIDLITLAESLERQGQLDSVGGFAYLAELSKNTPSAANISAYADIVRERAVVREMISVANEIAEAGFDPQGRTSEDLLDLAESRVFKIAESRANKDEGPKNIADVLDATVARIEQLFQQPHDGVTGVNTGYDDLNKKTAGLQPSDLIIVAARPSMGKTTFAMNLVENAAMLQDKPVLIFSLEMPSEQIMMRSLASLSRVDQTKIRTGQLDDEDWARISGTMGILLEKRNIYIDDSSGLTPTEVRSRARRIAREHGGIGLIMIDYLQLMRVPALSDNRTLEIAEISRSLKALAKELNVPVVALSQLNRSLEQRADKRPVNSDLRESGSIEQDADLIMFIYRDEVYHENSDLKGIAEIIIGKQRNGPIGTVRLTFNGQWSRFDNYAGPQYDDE
# Method: as §1
# [3] = molecular target: DNA ligase (UniProt B1XA82)
# DNA ligase, sequence (B1XA82 whole entry): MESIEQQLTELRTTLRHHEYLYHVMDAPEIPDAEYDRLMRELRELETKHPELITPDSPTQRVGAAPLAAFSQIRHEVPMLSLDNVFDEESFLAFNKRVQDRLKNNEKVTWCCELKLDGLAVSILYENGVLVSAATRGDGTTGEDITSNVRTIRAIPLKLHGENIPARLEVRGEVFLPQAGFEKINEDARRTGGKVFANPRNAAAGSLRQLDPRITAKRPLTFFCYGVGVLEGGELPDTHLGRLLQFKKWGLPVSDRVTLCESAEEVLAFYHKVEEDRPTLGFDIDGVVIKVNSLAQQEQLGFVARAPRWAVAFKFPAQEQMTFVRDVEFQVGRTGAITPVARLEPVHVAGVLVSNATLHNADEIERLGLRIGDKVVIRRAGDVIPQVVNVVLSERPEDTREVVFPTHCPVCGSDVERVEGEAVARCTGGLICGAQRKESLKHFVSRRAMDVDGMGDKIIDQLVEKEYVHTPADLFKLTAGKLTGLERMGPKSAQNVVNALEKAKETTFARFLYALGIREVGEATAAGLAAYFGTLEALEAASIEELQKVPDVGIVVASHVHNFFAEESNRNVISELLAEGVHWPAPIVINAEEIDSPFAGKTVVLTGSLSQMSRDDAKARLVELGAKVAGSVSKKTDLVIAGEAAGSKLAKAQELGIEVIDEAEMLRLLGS
# Method: as §1
# [4] = molecular target: DNA polymerase (UniProt P10443)
# DNA polymerase, sequence (P10443 whole entry): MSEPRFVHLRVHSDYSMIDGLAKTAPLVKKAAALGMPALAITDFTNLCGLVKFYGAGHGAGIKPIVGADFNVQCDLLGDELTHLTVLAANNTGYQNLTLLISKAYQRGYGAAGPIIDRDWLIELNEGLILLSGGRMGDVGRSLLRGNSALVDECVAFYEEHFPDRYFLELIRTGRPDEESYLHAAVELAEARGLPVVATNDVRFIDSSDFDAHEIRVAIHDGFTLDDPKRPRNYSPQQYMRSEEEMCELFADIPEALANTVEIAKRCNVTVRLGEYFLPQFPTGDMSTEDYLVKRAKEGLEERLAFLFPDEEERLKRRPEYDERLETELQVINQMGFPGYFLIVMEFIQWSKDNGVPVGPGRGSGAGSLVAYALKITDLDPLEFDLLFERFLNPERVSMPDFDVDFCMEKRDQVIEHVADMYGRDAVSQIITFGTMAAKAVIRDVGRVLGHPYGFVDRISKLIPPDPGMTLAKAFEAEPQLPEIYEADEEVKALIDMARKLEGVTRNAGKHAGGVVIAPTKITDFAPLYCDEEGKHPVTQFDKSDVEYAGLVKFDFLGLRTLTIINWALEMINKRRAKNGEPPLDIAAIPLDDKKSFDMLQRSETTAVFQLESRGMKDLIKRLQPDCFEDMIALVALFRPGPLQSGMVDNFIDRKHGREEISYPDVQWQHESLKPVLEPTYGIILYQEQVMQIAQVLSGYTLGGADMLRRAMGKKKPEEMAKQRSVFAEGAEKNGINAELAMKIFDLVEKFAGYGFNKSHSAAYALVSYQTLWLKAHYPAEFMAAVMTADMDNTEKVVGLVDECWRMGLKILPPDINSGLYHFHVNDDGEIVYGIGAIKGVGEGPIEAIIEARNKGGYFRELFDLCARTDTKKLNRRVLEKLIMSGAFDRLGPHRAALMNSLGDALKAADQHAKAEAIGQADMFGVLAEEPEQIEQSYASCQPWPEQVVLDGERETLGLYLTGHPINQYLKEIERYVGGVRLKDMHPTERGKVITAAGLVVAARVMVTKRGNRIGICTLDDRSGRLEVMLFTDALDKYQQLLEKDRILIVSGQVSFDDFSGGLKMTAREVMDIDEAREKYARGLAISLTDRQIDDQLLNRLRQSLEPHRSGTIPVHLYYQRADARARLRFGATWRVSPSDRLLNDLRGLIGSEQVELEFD
# Method: as §1
# [5] = molecular target: DNA primase (UniProt P0ABS7)
# DNA primase, sequence (P0ABS7 whole entry): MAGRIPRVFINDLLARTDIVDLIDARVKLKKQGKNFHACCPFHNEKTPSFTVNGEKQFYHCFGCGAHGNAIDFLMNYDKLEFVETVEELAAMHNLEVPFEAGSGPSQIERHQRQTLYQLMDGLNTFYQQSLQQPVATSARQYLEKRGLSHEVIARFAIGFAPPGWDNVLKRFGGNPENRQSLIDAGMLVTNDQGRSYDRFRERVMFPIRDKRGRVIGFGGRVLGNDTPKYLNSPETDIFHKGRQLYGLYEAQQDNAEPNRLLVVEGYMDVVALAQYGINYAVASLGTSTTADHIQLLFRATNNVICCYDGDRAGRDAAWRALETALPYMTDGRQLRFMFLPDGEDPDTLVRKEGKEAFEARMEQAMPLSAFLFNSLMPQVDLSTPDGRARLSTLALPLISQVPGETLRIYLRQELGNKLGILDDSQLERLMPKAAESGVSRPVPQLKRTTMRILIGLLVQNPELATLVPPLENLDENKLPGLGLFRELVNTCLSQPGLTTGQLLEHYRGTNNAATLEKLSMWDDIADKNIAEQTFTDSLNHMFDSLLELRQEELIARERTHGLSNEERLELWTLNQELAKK
# Method: as §1
# [6] = molecular target: GlmU (UniProt A7ZTU1)
# GlmU, sequence (A7ZTU1 whole entry, looked up): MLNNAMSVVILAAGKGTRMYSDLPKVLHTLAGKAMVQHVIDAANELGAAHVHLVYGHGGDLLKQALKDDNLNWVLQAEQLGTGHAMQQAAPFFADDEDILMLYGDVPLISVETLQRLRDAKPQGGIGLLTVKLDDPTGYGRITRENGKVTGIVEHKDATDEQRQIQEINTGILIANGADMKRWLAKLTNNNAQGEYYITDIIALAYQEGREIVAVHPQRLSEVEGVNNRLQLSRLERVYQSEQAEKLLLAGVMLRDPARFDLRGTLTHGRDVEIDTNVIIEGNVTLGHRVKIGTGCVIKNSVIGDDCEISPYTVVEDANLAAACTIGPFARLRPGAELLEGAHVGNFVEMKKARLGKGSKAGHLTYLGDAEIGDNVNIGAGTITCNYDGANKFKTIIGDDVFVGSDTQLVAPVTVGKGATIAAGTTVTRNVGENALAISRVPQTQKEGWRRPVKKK
# Method: as §1
# [7] = molecular target: Guanlyate kinase (UniProt Q0TBG1)
# Guanlyate kinase, sequence (Q0TBG1 whole entry): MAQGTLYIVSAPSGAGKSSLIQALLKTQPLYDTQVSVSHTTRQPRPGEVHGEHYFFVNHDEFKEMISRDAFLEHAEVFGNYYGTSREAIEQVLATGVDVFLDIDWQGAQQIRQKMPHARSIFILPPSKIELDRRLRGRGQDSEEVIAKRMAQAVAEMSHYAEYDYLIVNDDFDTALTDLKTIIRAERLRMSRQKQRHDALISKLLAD
# Method: as §1
# [8] = molecular target: MurA (UniProt Q3YX52)
# MurA, sequence (Q3YX52 whole entry): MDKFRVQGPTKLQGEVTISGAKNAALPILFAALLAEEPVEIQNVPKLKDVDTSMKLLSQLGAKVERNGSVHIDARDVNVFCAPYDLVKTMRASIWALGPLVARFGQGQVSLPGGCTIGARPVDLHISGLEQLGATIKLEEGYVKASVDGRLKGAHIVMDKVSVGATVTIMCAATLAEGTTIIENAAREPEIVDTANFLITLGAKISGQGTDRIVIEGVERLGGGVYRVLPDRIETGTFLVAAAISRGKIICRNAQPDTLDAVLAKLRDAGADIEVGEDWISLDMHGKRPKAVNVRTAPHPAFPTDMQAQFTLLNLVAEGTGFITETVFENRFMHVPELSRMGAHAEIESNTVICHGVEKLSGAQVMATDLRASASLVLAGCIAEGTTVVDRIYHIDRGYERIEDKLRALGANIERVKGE
# Method: as §1
# [9] = molecular target: T1, MurD (UniProt P14900)
# T1 sequence (whole entry): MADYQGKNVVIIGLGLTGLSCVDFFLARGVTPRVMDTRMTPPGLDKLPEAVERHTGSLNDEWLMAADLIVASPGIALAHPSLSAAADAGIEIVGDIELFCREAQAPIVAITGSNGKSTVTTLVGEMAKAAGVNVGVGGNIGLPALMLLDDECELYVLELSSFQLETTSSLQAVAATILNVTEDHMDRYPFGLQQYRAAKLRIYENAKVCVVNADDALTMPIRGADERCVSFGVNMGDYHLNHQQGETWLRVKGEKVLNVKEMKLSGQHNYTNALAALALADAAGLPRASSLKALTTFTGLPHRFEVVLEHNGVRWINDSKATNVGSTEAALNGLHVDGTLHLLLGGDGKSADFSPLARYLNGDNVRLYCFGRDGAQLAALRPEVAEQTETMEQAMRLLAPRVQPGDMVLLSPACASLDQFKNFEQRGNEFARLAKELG
# Method: as §1
# [10] = molecular target: T2, MurF (UniProt P11880)
# T2 sequence (whole entry): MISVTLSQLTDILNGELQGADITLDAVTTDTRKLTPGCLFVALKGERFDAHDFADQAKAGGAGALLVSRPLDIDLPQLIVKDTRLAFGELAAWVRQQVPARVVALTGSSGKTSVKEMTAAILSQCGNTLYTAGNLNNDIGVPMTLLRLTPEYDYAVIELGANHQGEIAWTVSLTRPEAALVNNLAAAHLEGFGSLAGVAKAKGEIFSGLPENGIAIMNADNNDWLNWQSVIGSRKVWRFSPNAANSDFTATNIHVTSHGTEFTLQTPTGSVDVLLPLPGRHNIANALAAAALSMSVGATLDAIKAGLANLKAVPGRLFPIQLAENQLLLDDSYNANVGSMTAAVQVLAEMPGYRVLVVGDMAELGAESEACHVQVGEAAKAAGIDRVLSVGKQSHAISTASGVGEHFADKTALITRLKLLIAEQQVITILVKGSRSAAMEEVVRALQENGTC
# Method: as §1
# [11] = test system: RNA polymerase
# Method: as §1
Compound,relative enzymatic activity [1],relative enzymatic activity [2],relative enzymatic activity [3],relative enzymatic activity [4],relative enzymatic activity [5],relative enzymatic activity [6],relative enzymatic activity [7],relative enzymatic activity [8],relative enzymatic activity [9],relative enzymatic activity [10],relative enzymatic activity [11]
CN1CCN(c2c(F)cc3c(=O)c(C(=O)O)cn4c3c2OCN4C)CC1,0.115 ± 0.16,0.53713 ± 0.00022,0.908 ± 0.041,1.17 ± 0.21,0.86 ± 0.01,0.97 ± 0.023,0.958 ± 0.14,0.585 ± 0.19,0.624 ± 0.43,1.17 ± 0.022,0.816 ± 0.086
Cc1cc(O)c(C(=O)NC(C(=O)NC2C(=O)N3C(C(=O)O)=C(CSc4nnnn4C)CSC23)c2ccc(O)cc2)cn1 (configuration not stated),0.926 ± 0.39,0.805 ± 0.39,1.22 ± 0.41,1.34 ± 0.42,0.891 ± 0.028,0.962 ± 0.018,0.925 ± 0.044,0.346 ± 0.0056,0.601 ± 0.41,0.945 ± 0.24,0.862 ± 0.071
C/C(=C\C(=O)OCCCCCCCCC(=O)O)C[C@@H]1OC[C@H](C[C@@H]2O[C@H]2[C@@H](C)[C@H](C)O)[C@@H](O)[C@H]1O,0.849 ± 0.24,0.52 ± 0.098,0.897 ± 0.013,0.512 ± 0.72,0.807 ± 0.031,0.999 ± 0.045,1.06 ± 0.087,0.688 ± 0.19,0.607 ± 0.43,1.17 ± 0.52,0.935 ± 0.11
NC(=O)NN=Cc1ccc([N+](=O)[O-])o1,0.958 ± 0.23,0.58 ± 0.06,1.11 ± 0.018,1.32 ± 0.48,0.739 ± 0.24,0.955 ± 0.085,0.897 ± 0.13,0.491 ± 0.15,0.559 ± 0.37,0.933 ± 0.28,0.8 ± 0.09
CN(C)c1ccc(O)c2c1CC1CC3C(N(C)C)C(O)=C(C(N)=O)C(=O)C3(O)C(O)=C1C2=O.Cl (configuration not stated),0.541 ± 0.071,0.129 ± 0.0081,0.831 ± 0.21,0.908 ± 0.4,0.4515 ± 0.0044,0.955 ± 0.066,0.577 ± 0.027,0.0902 ± 0.0036,0.602 ± 0.4,0.939 ± 0.18,0.184 ± 0.083
CC(C)(C)CC(C)(C)c1ccc(OCCOCC[N+](C)(C)Cc2ccccc2)cc1.[Cl-],0.0482 ± 0.068,0.0168 ± 0.00082,0.917 ± 0.17,0.4 ± 0.06,0.709 ± 0.21,0.121 ± 0.031,0.439 ± 0.06,0.0623 ± 0.0083,0.114 ± 0.033,0.193 ± 0.035,0.838 ± 0.16
COc1c(N2CC3CCCNC3C2)c(F)cc2c(=O)c(C(=O)O)cn(C3CC3)c12.Cl (configuration not stated),0.0344 ± 0.049,0.559 ± 0.16,1.22 ± 0.1,1.13 ± 0.18,0.682 ± 0.17,0.986 ± 0.039,0.825 ± 0.096,0.795 ± 0.041,0.597 ± 0.41,0.94 ± 0.19,0.868 ± 0.083
CN[C@@H]1[C@H](O)[C@H](NC)[C@H]2O[C@@]3(O)C(=O)C[C@@H](C)O[C@H]3O[C@@H]2[C@H]1O,0.826 ± 0.36,0.508 ± 0.2,1.12 ± 0.086,1.09 ± 0.072,0.8044 ± 0.0019,1 ± 0.033,1.06 ± 0.05,0.601 ± 0.16,0.624 ± 0.44,1.16 ± 0.02,0.91 ± 0.14
Cn1cc(-c2[nH]c3cc(NC(=O)[C@H](N)C4CCCCC4)cc4c3c2C=NNC4=O)cn1,0.0124 ± 0.018,0.0463 ± 0.061,0.703 ± 0.085,0.083 ± 0.099,≤ 0,0.899 ± 0.013,0.0166 ± 0.0039,0.348 ± 0.12,0.599 ± 0.43,1.13 ± 0.017,0.191 ± 0.029
Cl.N=C(N)n1cccn1,0.0897 ± 0.13,0.649 ± 0.3,1.13 ± 0.067,1.15 ± 0.22,0.868 ± 0.027,1.014 ± 0.0039,0.902 ± 0.2,0.813 ± 0.052,0.613 ± 0.43,0.939 ± 0.23,0.787 ± 0.012
NCCCC[C@H](NC(=O)[C@@H](NC(=O)[C@H](Cc1c[nH]c2ccccc12)NC(=O)[C@H](CCCCN)NC(=O)[C@H](CCCCN)NC(=O)[C@H](Cc1c[nH]c2ccccc12)NC(=O)[C@H](Cc1c[nH]c2ccccc12)NC(=O)[C@H](CCCCN)NC(=O)[C@@H](N)CCCCN)C(c1ccccc1)c1ccccc1)C(N)=O,0.0308 ± 0.044,0.0869 ± 0.0012,1.12 ± 0.43,0.0842 ± 0.0071,0.299 ± 0.053,0.879 ± 0.061,0.355 ± 0.02,0.477 ± 0.43,0.568 ± 0.41,0.833 ± 0.18,0.0964 ± 0.032
CC[C@@H]1OC(=O)[C@H](C)[C@@H](O[C@H]2C[C@@](C)(OC)[C@@H](O)[C@H](C)O2)[C@H](C)[C@@H](O[C@@H]2O[C@H](C)C[C@H](N(C)C)[C@H]2O)[C@](C)(O)C[C@@H](C)/C(=N\OCOCCOC)[C@H](C)[C@@H](O)[C@]1(C)O,0.682 ± 0.5,0.568 ± 0.081,0.8031 ± 0.0034,0.48 ± 0.67,0.8559 ± 0.0026,0.895 ± 0.076,0.922 ± 0.026,0.852 ± 0.19,0.583 ± 0.4,1.12 ± 0.015,0.884 ± 0.17
CN[C@@H]1[C@H](O[C@H]2[C@H](O[C@@H]3[C@@H](O)[C@H](O)[C@@H](NC(=N)N)[C@H](O)[C@H]3NC(=N)N)O[C@@H](C)[C@]2(O)CO)O[C@@H](CO)[C@H](O)[C@H]1O.CN[C@@H]1[C@H](O[C@H]2[C@H](O[C@@H]3[C@@H](O)[C@H](O)[C@@H](NC(=N)N)[C@H](O)[C@H]3NC(=N)N)O[C@@H](C)[C@]2(O)CO)O[C@@H](CO)[C@H](O)[C@H]1O,0.527 ± 0.36,0.498 ± 0.089,1.09 ± 0.32,1.08 ± 0.055,0.853 ± 0.0042,1.001 ± 0.0056,0.983 ± 0.047,0.803 ± 0.02,0.922 ± 0.86,0.524 ± 0.73,0.481 ± 0.52
O=C([O-])CCC(=O)OCC(NC(=O)C(Cl)Cl)C(O)c1ccc([N+](=O)[O-])cc1.[Na+] (configuration not stated),1.05 ± 0.13,0.463 ± 0.053,0.965 ± 0.047,1.27 ± 0.34,0.718 ± 0.2,1.02 ± 0.042,1.025 ± 0.0099,0.872 ± 0.038,0.578 ± 0.37,0.957 ± 0.19,0.838 ± 0.064
CCn1nc(C(=O)O)c(=O)c2cc3c(cc21)OCO3,0.136 ± 0.013,0.479 ± 0.042,1.093 ± 0.01,1.29 ± 0.3,0.744 ± 0.21,0.99 ± 0.077,1.013 ± 0.0046,0.762 ± 0.17,0.61 ± 0.41,0.86 ± 0.028,0.929 ± 0.051
O=C1OC(=O)[C@H]2[C@@H]1[C@H]1CC[C@H]2O1,0.864 ± 0.32,0.551 ± 0.09,1.15 ± 0.085,1.01 ± 0.012,0.811 ± 0.0082,1.07 ± 0.033,1.01 ± 0.066,0.734 ± 0.16,0.606 ± 0.38,0.979 ± 0.22,0.888 ± 0.18
CO/N=C(\C(=O)N[C@@H]1C(=O)N2C(C(=O)O)=C(C[n+]3ccn4ncccc43)CS[C@H]12)c1nsc(N)n1,0.675 ± 0.49,0.625 ± 0.3,0.891 ± 0.17,1.14 ± 0.26,0.77 ± 0.018,0.999 ± 0.0029,0.949 ± 0.069,0.305 ± 0.13,0.591 ± 0.38,0.909 ± 0.24,0.8278 ± 0.0046

# Source: the supplement of paper PMC9446081
